From PubChem BioAssay
HSF1 inhib: HSF1 inhibitors in luciferase reporter cells, primary screen, cell-based, NIH3T3, luminescence; NIH3T3-HGL HSE-luciferase, MG132-induced, luminescence 8 h; hits give low values; activity change, negative = inhibition, % at 7.5 µM (by protocol); 300,000 compounds, 0.77% hits; AID 2098, 2009;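 active means more than half of replicate wells show activity change below -50%, luminescence cut by over half; inconclusive means some wells, but at most half, below -50%; inactive means no replicate well below -50%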;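 further: luciferase reports HSF-1 transcriptional activity via heat shock element; 0% = median of DMSO wells and -100% = zero luminescence signal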
HSP90 refold inh: HSP90 inhibitors, primary screen, cell lysate, luminescence. AID 1789, 2009. 290,000 compounds, 0.91% hits. inhibition, % at 5.6 µM. Rabbit reticulocyte lysate, luciferase refolding luminescence, 3 h. Heat shock protein HSP 90 (rabbit reticulocyte lysate; luciferase refolding);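 active means inhibition above the screen-wide mean plus 3 SD, computed separately per campaign, cut at about 16% in these data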;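 further: 0% = DMSO wells and 100% = 60 µM geldanamycin wells; inhibitors lower the luminescence because luciferase stays unfolded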
NR0B1 inh: DAX1 (NR0B1) inhibitors, primary screen, cell-based, HEK293, Gal4-DAX1, luciferase luminescence | inhibition, % at 6.75 µM | Nuclear receptor subfamily 0 group B member 1 (Homo sapiens), P51843 | 340,000 compounds, 0.99% hits | HEK293 Gal4-DAX1 luciferase reporter;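 active means inhibition above the mean over all tested compounds plus 3 SD, cut at about 4.2% in these data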;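 further: 0% = DAX1-transfected cells with DMSO and 100% = empty-vector control cells with DMSO; inhibition shows as a rise in luminescence from relieved DAX1 repression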
Target sequence (P51843 207-470 limits assumed): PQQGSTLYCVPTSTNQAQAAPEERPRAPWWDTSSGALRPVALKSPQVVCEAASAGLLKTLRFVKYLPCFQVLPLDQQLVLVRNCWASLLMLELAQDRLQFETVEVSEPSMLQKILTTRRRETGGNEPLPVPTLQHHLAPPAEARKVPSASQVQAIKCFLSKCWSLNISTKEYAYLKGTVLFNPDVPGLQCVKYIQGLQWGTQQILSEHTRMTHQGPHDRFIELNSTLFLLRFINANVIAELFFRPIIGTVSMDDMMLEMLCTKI
FXN GAA850 act: FXN promoter activators, primary screen, cell-based, luciferase luminescence, HEK293 lucGAA850 | AID 540364, 2011 | activation, % at 6 µM | HEK293 lucGAA850 FXN promoter luciferase reporter, 24 h; percent of 10 µM SAHA response | 360,000 compounds, 0.56% hits;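 active means activation above the average of all compounds screened plus 3 SD, cutoff fixed separately per campaign, cut at about 7.5% in these data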;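 further: 0% = DMSO wells and 100% = 10 µM SAHA wells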
AHR activator: AHR activators, primary screen, cell-based, luminescence, luciferase reporter, human; Aryl hydrocarbon receptor (Homo sapiens), P35869; activation, % at 5 µM; AHR-responsive luciferase reporter cells; AID 2796, 2010; 320,000 compounds, 2.5% hits; in the data active means activation above about 47%;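 further: 0% = vehicle wells and 100% = reference agonist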
HSF1 activator: HSF-1 activators, primary screen, NIH3T3-HGL cells, MG132 stress, luminescence, single point; NIH3T3-HGL HSF-1 luciferase reporter, 8 h; 100% = twice DMSO control signal; 300,000 compounds, 1.7% hits; activation, % at 9 µM;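 active means mean replicate activation of at least 50% with a set share of replicates each reaching 50%; inconclusive means only one of those two conditions met; inactive means mean below 50% and too few replicates reaching it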;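 further: 0% = median of the neutral control wells and 100% = twice that signal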
GAA30 FXN cntr: GAA30 FXN promoter activators, confirmation, counter-screen for GAA850 frataxin promoter activator project, cell-based, luminescence, HEK293, lucGAA30, triplicate; shares compounds with FXN GAA850 act; HEK293 lucGAA30 FXN promoter luciferase, 24 h; DMSO = 0%, 5 µM ipriflavone = 100%; activation, % at 6 µM; 1,900 compounds, 66% hits;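 active means mean activation above the mean of solvent-only control wells plus 3 SD, cut at about 22% in these data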;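 further: counterscreen of GAA850 promoter hits where activity marks nonselective or luminescence artifacts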
GAA850 confirm: FXN GAA850 promoter activators in reporter cells, confirmation, cell-based, luminescence, HEK293 lucGAA850, triplicate; 1,900 compounds, 86% hits; shares compounds with FXN GAA850 act; activation, % at 6 µM; HEK293 lucGAA850 FXN promoter luciferase reporter, 24 h; 100% = activation by SAHA;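 active means mean activation above a set limit taken from the primary screen, cut at about 8% in these data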;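 further: 0% = DMSO wells and 100% = 10 µM SAHA wells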
The depositor's hits bear a star. This is a sample that favours compounds with a hit; in the whole collection about 5.9% have one here.

Screening CCc1cccc(CC)c1NC(=O)/C(C#N)=C/c1ccccc1C(F)(F)F returned HSF1 inhib 67, HSP90 refold inh -1, NR0B1 inh -1, FXN GAA850 act 8.0*, AHR activator 1, HSF1 activator 83*, GAA30 FXN cntr -12 and GAA850 confirm 13*.
For CCOc1ccc(C(C)=O)cc1COC(=O)c1ccccc1C(=O)N(C)Cc1ccccc1 the results were NR0B1 inh 0, FXN GAA850 act 9.5*, GAA30 FXN cntr 16 and GAA850 confirm 15*.
For O=C(NNC(=O)c1ccc(NC(=O)c2ccccc2)cc1)c1ccc(F)cc1 the results were HSF1 inhib -8, HSP90 refold inh -4, NR0B1 inh -1, FXN GAA850 act 1, AHR activator 1 and HSF1 activator 10.
For CN(C)c1ccc(N=Nc2ccccc2C(=O)OCC(=O)Nc2ccccc2C(F)(F)F)cc1 the results were HSF1 inhib -6, HSP90 refold inh -6, NR0B1 inh 0, FXN GAA850 act 7.6*, HSF1 activator -6, GAA30 FXN cntr 73* and GAA850 confirm 23*.
C=C(C)Cn1c2ccc(NC(=O)CCc3cccnc3)cc2c(=O)n1C was read as FXN GAA850 act 2.
For CN(C)C(CNC(=O)CSc1nc2sc3c(c2c(=O)n1C)CCCC3)c1ccccc1 (stereo not given) the results were NR0B1 inh 0, FXN GAA850 act 7.9*, AHR activator 1, GAA30 FXN cntr 8 and GAA850 confirm 7.6*.
Cn1cc([N+](=O)[O-])c(C(=O)Nc2ccc(-c3nc4ccccc4o3)cc2)n1 was read as HSF1 inhib 281, HSP90 refold inh 1, NR0B1 inh 1, FXN GAA850 act 8.8*, AHR activator 0, HSF1 activator 285*, GAA30 FXN cntr 93* and GAA850 confirm 31*.
`COc1ccc(C2=C(N)c3ccccc3C2=O)cc1` gave HSF1 inhib 27, HSP90 refold inh -3, NR0B1 inh 4, FXN GAA850 act 7.7*, AHR activator 4, HSF1 activator 45, GAA30 FXN cntr 102* and GAA850 confirm 33*.
`COc1cccc(OCCNc2cc(N3CCOCC3)ccc2[N+](=O)[O-])c1` gave HSF1 inhib 8, HSP90 refold inh -1, NR0B1 inh 0, FXN GAA850 act 10*, AHR activator 35, HSF1 activator 42, GAA30 FXN cntr 67* and GAA850 confirm 31*.
`Cn1c(=NC(=O)COc2ccccc2)sc2cccc(F)c21` gave HSF1 inhib 11, HSP90 refold inh -2, NR0B1 inh 4, FXN GAA850 act 6, AHR activator -1 and HSF1 activator 27.
`CC(C)NC(=O)C1(C)CCN1CCC(=O)c1ccccc1` (stereo not given) gave FXN GAA850 act 2.
COc1ccc2nc(-c3ccccc3)cc(C(=O)OCC(=O)NC3CC3)c2c1 was read as NR0B1 inh 0 and FXN GAA850 act 0.
`Nn1c(SCC(=O)NCc2ccc3c(c2)OCO3)nnc1C(F)(F)F` gave NR0B1 inh 1, FXN GAA850 act 1 and AHR activator -1.
`COc1ccc2c(c1)OC1(C)CC2C(C(=O)c2ccccc2OC)C(=O)N1` (stereo not given) gave HSF1 inhib 0, HSP90 refold inh -2, NR0B1 inh 0, FXN GAA850 act 0, AHR activator 2 and HSF1 activator 2.
`CCOC(=O)[C@H](O)[C@@H](O)c1cccc([C@H](O)[C@@H](O)C(=O)OCC)c1` gave HSF1 inhib 5, HSP90 refold inh -9, NR0B1 inh 2, FXN GAA850 act 1, AHR activator -4 and HSF1 activator 5.
`CC[C@]12c3[nH]c4ccccc4c3CCN1C(=O)C(CC(=O)NCC13CC4CC(CC(C4)C1)C3)C[C@@H]2C(=O)N1CCN(C(=O)C2CC2)CC1` (stereo not given in full) gave NR0B1 inh 0, FXN GAA850 act 9.0*, AHR activator -1, GAA30 FXN cntr -10 and GAA850 confirm 3.
`Cc1ccc(N2C(=O)N3[C@H](c4ccc(F)cc4)[C@@H]4C(=O)N(C5CCCCC5)C(=O)[C@@H]4[C@]3(Cc3ccccc3)C2=O)cc1` gave HSF1 inhib 4, HSP90 refold inh 1, NR0B1 inh 1, FXN GAA850 act 12*, AHR activator -3, HSF1 activator 9, GAA30 FXN cntr 31* and GAA850 confirm 11*.
Screening Cc1cccc(Nc2n[nH]c(C)c2[N+](=O)[O-])c1 returned HSF1 inhib 8, HSP90 refold inh -4, NR0B1 inh 2, FXN GAA850 act 8.7*, AHR activator 59*, HSF1 activator inconclusive, GAA30 FXN cntr 92* and GAA850 confirm 37*.
For Cc1nc([N+](=O)[O-])c(Br)n1CC(=O)c1ccc2ccccc2c1 the results were HSF1 inhib 118, HSP90 refold inh 17*, NR0B1 inh -1, FXN GAA850 act 24*, AHR activator 3, HSF1 activator 159*, GAA30 FXN cntr 328* and GAA850 confirm 118*.
For CC(C)CC(=O)Nc1ccc(S(=O)(=O)Nc2nccs2)cc1 the results were HSF1 inhib -2, HSP90 refold inh 6, NR0B1 inh 0, FXN GAA850 act 2, AHR activator -1 and HSF1 activator -4.
`O=C(Nc1ccccc1)c1cc(C2COCCN2C(=O)c2ccccn2)on1` (stereo not given) gave FXN GAA850 act 0.
Cc1cc(C)cc(-c2nc(-c3ccncc3)no2)c1 was read as HSF1 inhib 9, HSP90 refold inh 0, NR0B1 inh 1, FXN GAA850 act 6, AHR activator 3 and HSF1 activator 21.
